# Data reported in PubChem BioAssay (NCATS).
# Inconclusive results are not listed. Values without a mark were called inactive. Active and inactive are the calls of the source. Calls follow the shape of the dose curve; as a rule, active = well fitted inhibition curve with a large enough effect; inconclusive = small, poorly fitted or top-dose-only effect; inactive = no such curve, though single readings can be large or run the other way.
# Molecular target: Retinaldehyde dehydrogenase 3 (Homo sapiens) (UniProt P47895)
# Test: qHTS for Inhibitors of the Aldehyde Dehydrogenase Family (ALDH1A3) Primary screen (AID 2061315);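 also: plate controls were DMSO vehicle for no effect and reference inhibitor for full effect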
# Details: ALDH inhibition qHTS; series mostly up to 56 µM; activity change, negative = inhibition: at the top concentration
Structure (SMILES),"activity change, negative = inhibition",Potency
Cc1cc2c(cc1C1(c3ccc(C(=O)O)cc3)CC1)C(C)(C)CCC2(C)C,0.586%,–
O=C1CCCC2=C1C(c1[nH]ncc1Cl)N=C(Nc1ccccc1)N2 (stereo not given),1.66%,–
COc1cc([C@H]2O[C@H](c3cc(OC)c4c(c3)OCO4)[C@H](C)[C@H]2C)cc(OC)c1OC,-5.31% [at 28 µM],–
COC(=O)c1ccc(NC(=O)c2nc3ccccc3n(C)c2=O)cc1,-15.9%,–
COc1ccccc1NC(=O)c1ccc2ccccc2c1,-4.69%,–
Cc1cccc(Cn2ncc3c4sc(C)cc4n(C)c3c2=O)c1,0.26%,–
Cc1cc(C)nc(NC(=S)N2CCN(c3nccs3)CC2)c1,–,inactive
O=S(=O)(NC[C@@H]1CCC[C@H](CNS(=O)(=O)c2c(F)cccc2F)C1)c1ccc2c(c1)OCCO2,–,inactive
CC1CC(O)/C=C/C(O)/C=C\C(=O)O1 (stereo not given),-9.09% [at 81.8 µM],–
CC(=O)c1cccc(-c2ccc(-c3nc4ccccc4c(=O)[nH]3)o2)c1,-0.0563%,–
CC(C)(C)[C@H](NC(=O)c1ccc(N)c(Cl)c1)C(=O)N1CCC[C@H]1C(=O)N[C@H](C#N)Cc1nn[nH]n1,18%,–
CC1OC2OC3C(OCC(O)C3O)OC(=O)C34CCC(C)(C)CC3C3=CCC5C6(C)CC(O)C(OC7OC(CO)C(O)C(O)C7OC7OCC(OC(=O)CC(C)(O)CC(=O)OC1C(OC1OCC(O)C(O)C1O)C2O)C(O)C7O)C(C)(CO)C6CCC5(C)C3(C)CC4O (stereo not given),-13.4% [at 28 µM],–
CC(NCc1ccc2c(c1)nc(NC(=O)c1ccc(-c3cn[nH]c3)s1)n2CC(C)(C)O)C(C)(C)C (stereo not given),23.7%,–
Fc1cc(Nc2nc(-c3ccncc3)nc3ccccc23)ccc1-n1cncn1,–,inactive
Cc1ccc(OCCn2c(CCNC(=O)C3CCCCCC3)nc3ccccc32)cc1,-4.2%,–
N#Cc1c(-c2ccccc2)no[n+]1[O-],-3.19%,–
O=C1CCCC2=C1C(c1ccc(F)cc1)N=C(Nc1nc3ccccc3o1)N2 (stereo not given),20.2%,–
Cc1ccc(OCCn2c(CCNC(=O)c3ccccc3C)nc3ccccc32)cc1,11.1%,–
c1nc(OCc2cnc[nH]2)c2cc(-c3ccc4c(c3)OCO4)ccc2n1,4.8%,–
O=C1CCCC2=C1[C@@]1(CCC(c3ccccc3)C1)N=C(Nc1nc3ccccc3o1)N2 (stereo not given in full),–,inactive
O=[N+]([O-])c1ccc(-c2nc(Nc3ccc(F)c(F)c3)c3ccccc3n2)cc1,5.84%,–
Nc1ccc(Cl)cc1C(=O)c1ccc[nH]1,18%,–
CCNC(=O)C1CCN(C(=O)C(C)(C)NC(=O)Nc2ccccc2Cl)CC1,-1.23%,–
CCOC(=O)c1nn(-c2ccccc2)c(=O)c2c(N)sc(C)c12,-5.65%,–
CC(C)(C)OC(=O)Nc1ncnc2c1C(c1ccccc1)c1c(ccc3ccccc13)O2 (stereo not given),20.4%,–
